As a reminder, the AC50 is the concentration giving half of the maximal activity seen.

Read-out in test [1]: Human Leukocyte Antigen - DR isotype (HLADR), HLA-DRA (gene 3122)
The experiment in a line: BSK_CASM3C_HLADR: BioMAP Diversity Plus: CASM3C Assay for Human Leukocyte Antigen - DR isotype (HLADR) Biomarker Activity (AID 2283043).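 Also: cell-surface HLA-DR protein level quantified by ELISA.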 Particulars: primary human coronary artery smooth muscle cells; actives raise or lower the signal.

Read-out in test [2]: Macrophage colony-stimulating factor (MCSF), CSF1 (gene 1435)
The experiment in a line: BSK_CASM3C_MCSF: BioMAP Diversity Plus: CASM3C Assay for Macrophage colony-stimulating factor (MCSF) Biomarker Activity (AID 2283044).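 Also: M-CSF protein amount quantified by ELISA after 24 h exposure.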 Conditions: primary human coronary artery smooth muscle cells; actives raise or lower the signal.

Read-out in test [3]: Low-density lipoprotein receptor (LDLR), LDLR (gene 3949)
The experiment in a line: BSK_CASM3C_LDLR: BioMAP Diversity Plus: CASM3C Assay for Low-density lipoprotein receptor (LDLR) Biomarker Activity (AID 2283045).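 Also: LDLR protein level on the cell surface quantified by ELISA.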 Particulars: primary human coronary artery smooth muscle cells; actives raise or lower the signal.

Read-out in test [4]: Monocyte Chemoattractant Protein-1 (MCP1), CCL2 (gene 6347)
The experiment in a line: BSK_CASM3C_MCP1: BioMAP Diversity Plus: CASM3C Assay for Monocyte Chemoattractant Protein-1 (MCP1) Biomarker Activity (AID 2283046).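 Also: MCP-1 level quantified by ELISA 24 h after dosing.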 Particulars: primary human coronary artery smooth muscle cells; actives raise or lower the signal.

Test [5] in a line: BSK_CASM3C_Proliferation: Cell Proliferation Assessment in the BioMAP Diversity Plus: CASM3C Assay (AID 2283047).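 Also: sulforhodamine B total protein stain as relative cell number at 560 nm; sub-confluent cells exposed 48 h before staining; fitted both ways against DMSO so gain or loss of cell number.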 Conditions: primary human coronary artery smooth muscle cells.
Read-out in test [6]: Monokine induced gamma interferon (MIG), CXCL9 (gene 4283)
The experiment in a line: BSK_CASM3C_MIG: BioMAP Diversity Plus: CASM3C Assay for Monokine induced gamma interferon (MIG) Biomarker Activity (AID 2283048).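 Also: MIG protein level measured by ELISA.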 Conditions: primary human coronary artery smooth muscle cells; actives raise or lower the signal.

Read-out in test [7]: serum amyloid A (SAA), SAA1 (gene 6288)
The experiment in a line: BSK_CASM3C_SAA: BioMAP Diversity Plus: CASM3C Assay for serum amyloid A (SAA) Biomarker Activity (AID 2283049).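 Also: SAA protein level quantified by ELISA.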 Conditions: primary human coronary artery smooth muscle cells; actives raise or lower the signal.

Test [8] can be described thus: BSK_CASM3C_SRB: Viability Assessment in the BioMAP Diversity Plus: CASM3C Assay (AID 2283050).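 Also: total protein by SRB staining as cytotoxicity measure in parallel cultures.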 Conditions: primary human coronary artery smooth muscle cells.
Read-out in test [9]: Thrombomodulin, THBD (gene 7056)
The experiment in a line: BSK_CASM3C_Thrombomodulin: BioMAP Diversity Plus: CASM3C Assay for Thrombomodulin Biomarker Activity (AID 2283051).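 Also: thrombomodulin protein level measured by ELISA 24 h after dosing.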 Conditions: primary human coronary artery smooth muscle cells; actives raise or lower the signal.

Read-out in test [10]: Tissue Factor, F3 (gene 2152)
The experiment in a line: BSK_CASM3C_TissueFactor: BioMAP Diversity Plus: CASM3C Assay for Tissue Factor Biomarker Activity (AID 2283052).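 Also: cell surface tissue factor protein level read by ELISA.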 Conditions: primary human coronary artery smooth muscle cells; actives raise or lower the signal.

Read-out in test [11]: Interferon-gamma inducible Protein 10 (IP10), CXCL10 (gene 3627)
The experiment in a line: BSK_hDFCGF_IP10: BioMAP Diversity Plus: hDFCGF Assay for Interferon-gamma inducible Protein 10 (IP10) Biomarker Activity (AID 2283053). Particulars: primary human foreskin fibroblasts; actives raise or lower the signal. Put shortly: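 Primary foreskin fibroblasts, human; 24 h compound exposure; IP-10 by ELISA; bidirectional fit vs DMSO.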

Read-out in test [12]: Urokinase-type plasminogen activator receptor (uPAR), PLAUR (gene 5329)
The experiment in a line: BSK_CASM3C_uPAR: BioMAP Diversity Plus: CASM3C Assay for Urokinase-type plasminogen activator receptor (uPAR) Biomarker Activity (AID 2283054).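 Also: cell-surface uPAR protein level quantified by ELISA.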 Particulars: primary human coronary artery smooth muscle cells; actives raise or lower the signal.

Read-out in test [13]: Vascular cell adhesion molecule 1 (VCAM1), VCAM1 (gene 7412)
The experiment in a line: BSK_CASM3C_VCAM1: BioMAP Diversity Plus: CASM3C Assay for Vascular cell adhesion molecule 1 (VCAM1) Biomarker Activity (AID 2283055).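 Also: VCAM-1 protein level quantified by ELISA on the cells.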 Particulars: primary human coronary artery smooth muscle cells; actives raise or lower the signal.

Read-out in test [14]: Collagen III, COL3A1 (gene 1281)
The experiment in a line: BSK_hDFCGF_CollagenIII: BioMAP Diversity Plus: hDFCGF Assay for Collagen III Biomarker Activity (AID 2283056). Conditions: primary human foreskin fibroblasts; actives raise or lower the signal. Put shortly:
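Response relative to DMSO, fitted in both directions, reflects ELISA-measured collagen III in human primary skin fibroblasts 24 h after compound addition.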

Read-out in test [15]: Epidermal growth factor receptor (EGFR), EGFR (gene 1956)
The experiment in a line: BSK_hDFCGF_EGFR: BioMAP Diversity Plus: hDFCGF Assay for Epidermal growth factor receptor (EGFR) Biomarker Activity (AID 2283057). Particulars: primary human foreskin fibroblasts; actives raise or lower the signal. Put shortly: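 hDFCGF system, primary human foreskin fibroblasts; compound 24 h; EGFR measured by ELISA; DMSO = negative control/baseline; bidirectional fitting.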

Read-out in test [16]: Interleukin-8 (IL8), CXCL8 (gene 3576)
The experiment in a line: BSK_hDFCGF_IL8: BioMAP Diversity Plus: hDFCGF Assay for Interleukin-8 (IL8) Biomarker Activity (AID 2283058). Conditions: primary human foreskin fibroblasts; actives raise or lower the signal. In outline: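 Fibroblast monolayers (human foreskin, hDFCGF) received test chemical for 24 h before ELISA detection of IL-8; either increases or decreases relative to DMSO count as activity.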

Test [17] can be described thus: BSK_hDFCGF_Proliferation: Cell Proliferation Assessment in the BioMAP Diversity Plus: hDFCGF Assay (AID 2283059).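 Also: curves fitted for both rise and fall of signal versus DMSO baseline.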 Conditions: primary human foreskin fibroblasts. Put shortly: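 Sub-confluent human foreskin fibroblast cultures receive test chemical […]. Relative cell number is quantified by sulforhodamine B staining (0.1%, after 10% TCA fixation) at 560 nm, with bidirectional fitting referenced to DMSO.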

Read-out in test [18]: Macrophage colony-stimulating factor (MCSF), CSF1 (gene 1435)
The experiment in a line: BSK_hDFCGF_MCSF: BioMAP Diversity Plus: hDFCGF Assay for Macrophage colony-stimulating factor (MCSF) Biomarker Activity (AID 2283060). Particulars: primary human foreskin fibroblasts; actives raise or lower the signal. In outline:
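fibroblasts (human foreskin, primary), 24 h post-dose; M-CSF by ELISA; bidirectional fit, DMSO = baseline.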

Test [19] is described as follows: BSK_hDFCGF_SRB: Viability Assessment in the BioMAP Diversity Plus: hDFCGF Assay (AID 2283061).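 Also: cells exposed to compound for 24 h before the read.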 Particulars: primary human foreskin fibroblasts. Put shortly: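 SRB-based viability read on primary human skin fibroblasts at 24 h: TCA fixation, 0.1% dye, 560 nm. Gain or loss of signal is fitted against the DMSO negative control.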
Read-out in test [20]: TIMP metallopeptidase inhibitor 1 (TIMP1), TIMP1 (gene 7076)
The experiment in a line: BSK_hDFCGF_TIMP1: BioMAP Diversity Plus: hDFCGF Assay for TIMP metallopeptidase inhibitor 1 (TIMP1) Biomarker Activity (AID 2283062). Conditions: primary human foreskin fibroblasts; actives raise or lower the signal. Put shortly: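 Bidirectional curve fitting against DMSO baseline yielded this endpoint, based on ELISA detection of TIMP-1 in primary human foreskin fibroblasts exposed to compound for 24 h.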

The source holds several records for some structures; these can differ, active in one and inactive in another. Activity calls are given as the source filed them. The calls were made as follows: active = hit-call score of the fitted dose curve at least 0.9, where 1 is the maximum; inactive = score below 0.9.

Regarding `CCCCC/C=C\C/C=C\CCCCCCCC(=O)OC`, the AC50 was 20 µM (active) in test [1]; 20 µM (active) in test [2]; 28.7 µM (active) in test [3]; 33.7 µM (active) in test [4]; 14.4 µM (active) in test [5]; 31.1 µM (active) in test [6]. In addition, the AC50 in [8] was 31.7 µM (active); in test [10], 11.4 µM (active); in test [11], 33.5 µM (active); in test [12] it was 28.7 µM (active); in [13], 21.6 µM (active); in test [14] it was 27.8 µM (active). For the same compound, the AC50 is 5.85 µM (active) in test [17], 26.5 µM (active) in test [18], 31.5 µM (active) in test [19] and 29.3 µM (active) in [20]. Moreover, the outcome in [7], in [9], in test [15] and in [16] was inactive.
Take `c1ccc2c(c1)ccc1ncccc12`: the outcome in test [1], in test [2], in test [3], in [4], in test [5] and in test [6] was inactive. Moreover, the result in [7], in test [8], in test [9], in test [10], in test [11] and in [12] was inactive. The outcome in test [13], in test [14], in test [15], in [16], in test [18] and in [19] was inactive. The result in test [20] was inactive. Also, the AC50 in test [17] was 20 µM (active).
Take `CCCCC(CC)COCC1CO1` (stereo not given): the outcome in test [1], in test [2], in test [3], in [4], in test [5] and in [6] was inactive. Besides, the result in test [7], in [8], in test [9], in test [10], in test [11] and in test [12] was inactive. The result in [13], in test [14], in test [15], in [16], in test [17] and in test [18] was inactive. The result in [19] and in [20] was inactive.
Turning to `c1ccc(-c2ccccn2)nc1`, the outcome in [1], in test [2], in test [3], in [4], in test [5] and in [6] was inactive. In addition, the outcome in test [7], in test [8], in [9], in [10], in test [11] and in [12] was inactive. The result in test [13], in test [14], in test [15], in test [16], in test [17] and in [18] was inactive. The outcome in test [19] and in test [20] was inactive.
`C=CC=CC=CCCCCC`: the AC50 in test [1] is 5 µM (active); in test [5], 5 µM (active); in test [13], 5 µM (active); in test [14], 7.41 µM (active); in [17], 7.28 µM (active). The result in test [2], in test [3], in test [4], in test [6], in test [7] and in test [8] was inactive. The result in test [9], in [10], in [11], in test [12], in test [15] and in test [16] was inactive. For the same compound, the outcome in [18], in test [19] and in test [20] was inactive.
As for `COCc1c(C(C)C)nc(C(C)C)c(/C=C/[C@@H](O)C[C@@H](O)CC(=O)O)c1-c1ccc(F)cc1`, the result in test [1], in test [2], in test [3], in test [4], in [6] and in test [7] was inactive. Besides, the result in [8], in test [11], in [12], in test [13], in test [14] and in test [15] was inactive. Also, the result in test [18] and in test [20] was inactive. Moreover, the AC50 in test [5] is 0.056 µM (active); in test [9] it was 0.00777 µM (active); in test [10], 0.00777 µM (active); in test [17] it was 0.0803 µM (active); in [19], 0.32 µM (active).
For `S=C(NC1CCCCC1)NC1CCCCC1`, the outcome in test [1], in test [2], in test [3], in [4], in test [5] and in test [6] was inactive. In addition, the result in test [7], in test [8], in [10], in test [11], in test [12] and in test [13] was inactive. Moreover, the result in test [14], in test [15], in test [16], in test [17], in test [18] and in [19] was inactive. In [20], the outcome was inactive. Moreover, in test [9], the AC50 is 20 µM (active).
On to `C=CCOCC(O)CCl` (stereo not given), for which the outcome in test [1], in test [2], in test [3], in [4], in test [5] and in test [6] was inactive. Besides, the result in test [7], in [8], in test [9], in test [10], in test [11] and in [12] was inactive. In addition, the outcome in [13], in [14], in test [15], in test [16], in test [17] and in [18] was inactive. Further, the outcome in test [19] and in test [20] was inactive.
As for `CN1C(=O)N(C)C(O)C1O` (stereo not given), the result in test [1], in test [2], in [3], in [4], in [5] and in [6] was inactive. The result in test [7], in test [8], in [9], in test [10], in test [11] and in [12] was inactive. In addition, the result in test [13], in test [14], in [15], in test [16], in test [17] and in test [18] was inactive. Moreover, the result in [19] and in test [20] was inactive. In addition, the AC50 in test [13] was 0.179 µM (active).
